In all, about 220,000 compounds went through this assay and about 920 (0.42%) were called active. The sample as a whole holds a higher share of actives than the screen did. Unmarked numbers belong to inactive results. Cut-off read from the data, not from the text of the source: active = inhibition above about 15%; inactive = the rest.
target: Transitional endoplasmic reticulum ATPase (Homo sapiens) (UniProt P55072); experiment: p97 ATP hydrolysis blockers – biochemical, primary screen (AID 1481); conditions: recombinant p97 ATPase, Kinase-Glo ATP luminescence, 3 h; at 8 µM; active compounds read high;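 note: 0% = DMSO vehicle and 100% = wells lacking enzyme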
Sequence (P55072 whole entry, looked up): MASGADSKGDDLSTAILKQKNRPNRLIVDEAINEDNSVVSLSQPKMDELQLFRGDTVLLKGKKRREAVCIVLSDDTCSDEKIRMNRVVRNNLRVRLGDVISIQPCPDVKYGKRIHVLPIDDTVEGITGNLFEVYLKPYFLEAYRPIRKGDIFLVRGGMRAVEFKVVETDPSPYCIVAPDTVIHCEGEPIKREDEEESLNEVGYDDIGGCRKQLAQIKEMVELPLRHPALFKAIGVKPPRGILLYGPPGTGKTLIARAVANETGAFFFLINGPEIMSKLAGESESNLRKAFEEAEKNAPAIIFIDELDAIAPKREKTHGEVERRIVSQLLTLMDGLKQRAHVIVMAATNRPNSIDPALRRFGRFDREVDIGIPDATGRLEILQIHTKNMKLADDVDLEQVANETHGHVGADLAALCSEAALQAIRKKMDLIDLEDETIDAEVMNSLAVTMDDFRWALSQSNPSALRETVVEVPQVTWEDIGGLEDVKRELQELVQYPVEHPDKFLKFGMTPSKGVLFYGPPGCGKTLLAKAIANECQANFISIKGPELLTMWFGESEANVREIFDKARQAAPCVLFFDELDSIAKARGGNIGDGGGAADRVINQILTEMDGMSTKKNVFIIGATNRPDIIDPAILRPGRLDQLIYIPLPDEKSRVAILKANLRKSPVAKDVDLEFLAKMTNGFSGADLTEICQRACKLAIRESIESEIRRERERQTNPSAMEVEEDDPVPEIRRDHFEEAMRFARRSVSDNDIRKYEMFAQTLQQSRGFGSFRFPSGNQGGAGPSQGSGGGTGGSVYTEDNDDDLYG

Compound | inhibition
O=c1[nH]c(CN2CC=C(c3ccccc3)CC2)nc2scc(-c3cccs3)c12 | 15.1% (active)
CC(=O)Nc1ccccc1C(=O)OCC(=O)c1cccc2ccccc12 | -0.08%
O=c1c2ccccc2nc(-c2ccccc2)n1-c1ccccn1 | 3.57%
N=c1ccccn1Cc1ccccc1 | 10.5%
CNC(=O)Nc1ccc(C(O)(C(=O)OC)C(F)(F)F)cc1 (stereo not given) | -1.08%

Reference: PubChem BioAssay AID1481 (The Scripps Research Institute Molecular Screening Center, 2009)
